Laboratory results as given in the supplement of paper PMC12282887.
± gives the standard deviation of the averaged measurements.

System: E. coli BW25113 marRABp lux reporter
Assay: promoter activity interaction Z-score (Lux/OD deviation from empty-vector control); higher = stronger promoter induction by the compound
Method: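 E. coli BW25113 (wild type or ΔmarA/ΔsoxS/Δrob) carrying pTU175 luxCDABE promoter reporters was grown in LB in 384-well plates at 37°C with each of 94 compounds at 4 two-fold concentrations, in biological duplicates. Luminescence and OD600 were read every 30 min for 12 h and integrated as AUC over 8 h (0-8 h WT, 1-9 h mutants). Lux AUC was divided by OD AUC; the interaction score is the residual of a Huber robust fit of each promoter against the empty-vector control, then Z-transformed per promoter.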

Structure (SMILES): C[C@H]1c2cccc(O)c2C(=O)C2=C(O)[C@]3(O)C(=O)C(C(N)=O)=C(O)[C@@H](N(C)C)[C@@H]3[C@@H](O)[C@@H]21 [Doxycycline]
- promoter activity interaction Z-score (0.064 µg/ml, genetic background: wild type): 0.973 ± 0.17
- promoter activity interaction Z-score (0.064 µg/ml, genetic background: ΔmarA): 2.43 ± 0.098
- promoter activity interaction Z-score (0.064 µg/ml, genetic background: Δrob): 0.676 ± 0.28
- promoter activity interaction Z-score (0.064 µg/ml, genetic background: ΔsoxS): 1.01 ± 0.13
- promoter activity interaction Z-score (0.13 µg/ml, genetic background: wild type): 2.72 ± 0.47
- promoter activity interaction Z-score (0.13 µg/ml, genetic background: ΔmarA): 4.3 ± 0.47
- promoter activity interaction Z-score (0.13 µg/ml, genetic background: Δrob): 1.1 ± 0.25
- promoter activity interaction Z-score (0.13 µg/ml, genetic background: ΔsoxS): 2.28 ± 0.13
- promoter activity interaction Z-score (0.26 µg/ml, genetic background: wild type): 3.51 ± 0.065
- promoter activity interaction Z-score (0.26 µg/ml, genetic background: ΔmarA): 2.23 ± 1.1
- promoter activity interaction Z-score (0.26 µg/ml, genetic background: Δrob): 0.478 ± 0.55
- promoter activity interaction Z-score (0.26 µg/ml, genetic background: ΔsoxS): 3.1 ± 0.92
- promoter activity interaction Z-score (0.51 µg/ml, genetic background: wild type): 0.833

Structure (SMILES): NCC[C@H](O)C(=O)N[C@@H]1C[C@H](N)[C@@H](O[C@H]2O[C@H](CN)[C@@H](O)[C@H](O)[C@H]2O)[C@H](O)[C@H]1O[C@H]1O[C@H](CO)[C@@H](O)[C@H](N)[C@H]1O [Amikacin]
- promoter activity interaction Z-score (0.07 µg/ml, genetic background: wild type): -0.0461 ± 0.062
- promoter activity interaction Z-score (0.07 µg/ml, genetic background: ΔmarA): -0.273 ± 0.075
- promoter activity interaction Z-score (0.07 µg/ml, genetic background: Δrob): -0.255 ± 0.1
- promoter activity interaction Z-score (0.07 µg/ml, genetic background: ΔsoxS): -0.0126 ± 0.0034
- promoter activity interaction Z-score (0.15 µg/ml, genetic background: wild type): -0.123 ± 0.09
- promoter activity interaction Z-score (0.15 µg/ml, genetic background: ΔmarA): -0.134 ± 0.044
- promoter activity interaction Z-score (0.15 µg/ml, genetic background: Δrob): -0.00793 ± 0.05
- promoter activity interaction Z-score (0.15 µg/ml, genetic background: ΔsoxS): -0.13 ± 0.069
- promoter activity interaction Z-score (0.29 µg/ml, genetic background: wild type): 0.0977 ± 0.14
- promoter activity interaction Z-score (0.29 µg/ml, genetic background: ΔmarA): 0.566 ± 0.32
- promoter activity interaction Z-score (0.29 µg/ml, genetic background: Δrob): 0.0547 ± 0.082
- promoter activity interaction Z-score (0.29 µg/ml, genetic background: ΔsoxS): 0.193 ± 0.079

Structure (SMILES): N[C@@H](C(=O)N[C@@H]1C(=O)N2C(C(=O)O)=C(Cl)CS[C@H]12)c1ccccc1 [Cefaclor]
- promoter activity interaction Z-score (0.11 µg/ml, genetic background: wild type): -0.22 ± 0.046
- promoter activity interaction Z-score (0.11 µg/ml, genetic background: ΔmarA): -0.342 ± 0.017
- promoter activity interaction Z-score (0.11 µg/ml, genetic background: Δrob): 0.00564 ± 0.3
- promoter activity interaction Z-score (0.11 µg/ml, genetic background: ΔsoxS): 0.0816 ± 0.011
- promoter activity interaction Z-score (0.23 µg/ml, genetic background: wild type): 0.101 ± 0.062
- promoter activity interaction Z-score (0.23 µg/ml, genetic background: ΔmarA): -0.215 ± 0.016
- promoter activity interaction Z-score (0.23 µg/ml, genetic background: Δrob): -0.0669 ± 0.059
- promoter activity interaction Z-score (0.23 µg/ml, genetic background: ΔsoxS): -0.244 ± 0.22
- promoter activity interaction Z-score (0.46 µg/ml, genetic background: wild type): -0.245 ± 0.15
- promoter activity interaction Z-score (0.46 µg/ml, genetic background: ΔmarA): 0.298 ± 0.42
- promoter activity interaction Z-score (0.46 µg/ml, genetic background: Δrob): 0.0148 ± 0.0067
- promoter activity interaction Z-score (0.46 µg/ml, genetic background: ΔsoxS): -0.145 ± 0.23

Structure (SMILES): CC[C@H]1OC(=O)[C@H](C)[C@@H](O[C@H]2C[C@@](C)(OC)[C@@H](O)[C@H](C)O2)[C@H](C)[C@@H](O[C@@H]2O[C@H](C)C[C@H](N(C)C)[C@H]2O)[C@](C)(OC)C[C@@H](C)C(=O)[C@H](C)[C@@H](O)[C@]1(C)O [Clarithromycin]
- promoter activity interaction Z-score (3.7 µg/ml, genetic background: wild type): 2.9 ± 0.24
- promoter activity interaction Z-score (3.7 µg/ml, genetic background: ΔmarA): 2.02 ± 0.13
- promoter activity interaction Z-score (3.7 µg/ml, genetic background: Δrob): 1.54 ± 0.29
- promoter activity interaction Z-score (3.7 µg/ml, genetic background: ΔsoxS): 2.44 ± 1
- promoter activity interaction Z-score (7.5 µg/ml, genetic background: wild type): 3.84 ± 0.18
- promoter activity interaction Z-score (7.5 µg/ml, genetic background: ΔmarA): 2.58 ± 0.055
- promoter activity interaction Z-score (7.5 µg/ml, genetic background: Δrob): 2.57 ± 1.6
- promoter activity interaction Z-score (7.5 µg/ml, genetic background: ΔsoxS): 4.77 ± 2.4
- promoter activity interaction Z-score (15 µg/ml, genetic background: wild type): 2.6 ± 3
- promoter activity interaction Z-score (15 µg/ml, genetic background: ΔmarA): 3.84
- promoter activity interaction Z-score (15 µg/ml, genetic background: Δrob): 4.65 ± 1.9
- promoter activity interaction Z-score (15 µg/ml, genetic background: ΔsoxS): 7.29 ± 0.54
